According to PubChem BioAssay (NCATS):
Records with an inconclusive call do not appear. Where a call stands in place of a potency, no number is given. Activity calls are given as the source filed them. Calls follow the shape of the dose curve; as a rule, active = well fitted inhibition curve with a large enough effect; inconclusive = small, poorly fitted or top-dose-only effect; inactive = flat fitted curve, though single readings scatter.

target: Voltage-gated inwardly rectifying potassium channel KCNH2 (Homo sapiens) (UniProt Q12809); experiment: qHTS Assay for Small Molecule Inhibitors of the Human hERG Channel Activity (AID 588834); conditions: U2OS BacMam hERG, FluxOR thallium flux fluorescence; series mostly up to 46.1 µM;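 also: lower thallium flux fluorescence means stronger hERG block; nearly all actives have a fitted effect of over 50% in size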
Sequence (Q12809 whole entry, looked up): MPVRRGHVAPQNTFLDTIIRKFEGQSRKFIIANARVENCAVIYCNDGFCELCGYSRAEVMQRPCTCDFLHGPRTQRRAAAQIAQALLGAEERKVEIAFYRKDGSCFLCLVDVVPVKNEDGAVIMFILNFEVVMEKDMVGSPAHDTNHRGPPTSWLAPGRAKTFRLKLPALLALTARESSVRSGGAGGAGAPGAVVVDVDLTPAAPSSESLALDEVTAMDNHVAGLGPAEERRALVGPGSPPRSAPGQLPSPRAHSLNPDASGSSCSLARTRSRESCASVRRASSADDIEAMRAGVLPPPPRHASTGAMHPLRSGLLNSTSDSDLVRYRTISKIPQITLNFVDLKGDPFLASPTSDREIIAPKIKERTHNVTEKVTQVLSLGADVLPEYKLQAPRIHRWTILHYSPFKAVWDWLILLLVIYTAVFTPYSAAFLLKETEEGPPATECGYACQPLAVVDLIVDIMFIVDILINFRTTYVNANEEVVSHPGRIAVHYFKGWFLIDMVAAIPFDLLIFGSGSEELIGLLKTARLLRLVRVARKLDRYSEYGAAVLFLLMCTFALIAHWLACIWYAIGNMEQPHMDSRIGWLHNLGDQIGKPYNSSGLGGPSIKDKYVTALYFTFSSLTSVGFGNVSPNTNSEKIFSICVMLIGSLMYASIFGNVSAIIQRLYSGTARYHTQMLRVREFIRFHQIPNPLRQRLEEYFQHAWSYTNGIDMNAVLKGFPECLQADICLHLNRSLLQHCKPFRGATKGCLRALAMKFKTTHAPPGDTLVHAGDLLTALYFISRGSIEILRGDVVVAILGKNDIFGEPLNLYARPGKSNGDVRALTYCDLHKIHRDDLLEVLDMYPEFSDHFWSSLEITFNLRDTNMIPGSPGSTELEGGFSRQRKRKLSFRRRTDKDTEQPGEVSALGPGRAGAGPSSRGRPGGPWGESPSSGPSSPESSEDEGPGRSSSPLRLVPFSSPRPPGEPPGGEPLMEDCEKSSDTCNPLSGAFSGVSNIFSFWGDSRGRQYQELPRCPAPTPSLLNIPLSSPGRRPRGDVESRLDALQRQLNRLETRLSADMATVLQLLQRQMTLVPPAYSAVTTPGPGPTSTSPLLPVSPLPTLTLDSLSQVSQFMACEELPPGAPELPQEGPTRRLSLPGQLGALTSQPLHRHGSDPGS
Outline: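 U2OS cells transduced with hERG via BacMam (MOI ~100), plated 2000/well, loaded with FluxOR thallium dye, compound ~10 min, then stimulation buffer; fluorescence decrease read kinetically; AC50 from Hill fits.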
Potency is read from the fitted curve at half-maximal effect.

Row | Compound | Potency
1 | Cc1ccccc1-n1c(C)nc2ccccc2c1=O | inactive
2 | [N-]=[N+]=CC(=O)OCC(N)C(=O)O (stereo unspecified) | inactive
3 | CCC1(c2ccccc2)C(=O)NC(=O)N(C(=O)c2ccccc2)C1=O (stereo unspecified) | inactive
4 | Ic1ccccc1CNC1C2CCN(CC2)C1C(c1ccccc1)c1ccccc1 (stereo unspecified) | 1000 nM (active)
5 | CC(Cc1ccc(OCC(=O)O)cc1)NCC(O)c1cccc(Cl)c1 (stereo unspecified) | inactive
6 | CCCCNCC(O)c1ccc(O)cc1 (stereo unspecified) | inactive
7 | CC(C)CC(NP(=O)(O)O[C@@H]1O[C@@H](C)[C@H](O)[C@@H](O)[C@H]1O)C(=O)NC(Cc1c[nH]c2ccccc12)C(=O)O (stereo partly specified) | inactive
8 | O=C1CN=C(c2ccccc2)c2cc(Cl)ccc2N1CC1CC1 | inactive
9 | CC1(C)[C@H](C=C(Cl)Cl)[C@H]1C(=O)OCc1c(F)c(F)cc(F)c1F | inactive
10 | COC([CH2][Hg])CNC(=O)c1ccccc1OCC(=O)O (stereo unspecified) | inactive
11 | CN1[C@H]2CC[C@@H]1[C@@H](C(=O)O)[C@@H](OC(=O)c1ccccc1)C2 | inactive
12 | CC(=O)O[C@H]1C[C@H](O[C@H]2[C@@H](O)C[C@H](O[C@H]3[C@@H](O)C[C@H](OC4CC[C@@]5(C)[C@H](CC[C@@H]6[C@@H]5CC[C@]5(C)[C@@H](C7=CC(=O)OC7)CC[C@]65O)C4)O[C@@H]3C)O[C@@H]2C)O[C@H](C)[C@H]1O[C@@H]1O[C@H](CO)[C@@H](O)[C@H](O)[C@H]1O (stereo partly specified) | inactive
13 | CC(C)NP(=O)(NC(C)C)OP(=O)(NC(C)C)NC(C)C | inactive
14 | NC(=O)COc1c(F)cc(SCCNS(=O)(=O)c2ccccc2)cc1F | inactive
15 | CCC(=O)O[C@@](Cc1ccccc1)(c1ccccc1)[C@@H](C)CN(C)C | inactive
16 | CCC1(c2ccccc2)C(=O)NC(=O)N(C)C1=O (stereo unspecified) | inactive
17 | C[N+](C)(C)CCOC(=O)CBr | inactive
18 | [2H]C([2H])([2H])[C@H](N)Cc1ccccc1 | inactive

Row | Compound | Potency
19 | CCC(=O)O[C@]1(c2ccccc2)CCN(C)C[C@H]1C | inactive
20 | O=C(NC(=O)c1c(F)cccc1F)Nc1ccc(Cl)c(Oc2ncc(C(F)(F)F)cc2Cl)c1 | inactive
21 | O=c1[nH]cc(N(CCCl)CCCl)c(=O)[nH]1 | inactive
22 | O=[N+]([O-])c1ccc2nc(N3CCNCC3)ccc2c1 | inactive
23 | CCNCC(O)c1cccc(O)c1 (stereo unspecified) | inactive
24 | CCON=O | inactive
25 | c1ccc2sc(SNC3CCCCC3)nc2c1 | inactive
26 | CNC(C)C(O)c1ccc(O)cc1 (stereo unspecified) | inactive
27 | CNC(=O)Oc1ccccc1C(=O)Nc1ccccc1 | inactive
28 | CC(N)[C@H](O)c1ccc(O)c(O)c1 (stereo partly specified) | inactive
29 | NC(Cc1cc(O)c(O)cc1O)C(=O)O (stereo unspecified) | inactive
30 | Clc1ccc(Cl)cc1 | inactive
31 | N[C@@H](Cn1oc(=O)[nH]c1=O)C(=O)O | inactive
32 | CC(=O)NBr | inactive
33 | CC(N)c1cccc(Cl)c1Cl (stereo unspecified) | inactive
34 | Oc1ccc2c3c1O[C@H]1c4oc5ccccc5c4C[C@@]4(O)C(C2)N(CC2CC2)CCC314 (stereo partly specified) | 355 nM (active)
35 | [H+].[H+].[Hg+2].[O-]B([O-])[O-].[c-]1ccccc1 | 10000 nM (active)
36 | OC[C@@H](O)[C@H]1O[C@@H]2O[C@@H](C(Cl)(Cl)Cl)O[C@@H]2[C@H]1O | inactive
